Hit rate of the full screen: of about 310,000 compounds, about 14,000 (4.5%) showed an effect of 50% or more. Effects have a minus sign here. The sample as a whole holds a higher share of strong results than the screen did.
biological target: human ether-à-go-go-related gene (hERG) potassium channel (human, UniProt Q12809); experiment: primary screen, population patch clamp on CHO cells stably expressing hERG; higher = less effect of the substance
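Also: peak tail current of the secondary pulse compared with the same well before compound.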

Chain of human ether-à-go-go-related gene (hERG) potassium channel (Q12809 whole entry, looked up): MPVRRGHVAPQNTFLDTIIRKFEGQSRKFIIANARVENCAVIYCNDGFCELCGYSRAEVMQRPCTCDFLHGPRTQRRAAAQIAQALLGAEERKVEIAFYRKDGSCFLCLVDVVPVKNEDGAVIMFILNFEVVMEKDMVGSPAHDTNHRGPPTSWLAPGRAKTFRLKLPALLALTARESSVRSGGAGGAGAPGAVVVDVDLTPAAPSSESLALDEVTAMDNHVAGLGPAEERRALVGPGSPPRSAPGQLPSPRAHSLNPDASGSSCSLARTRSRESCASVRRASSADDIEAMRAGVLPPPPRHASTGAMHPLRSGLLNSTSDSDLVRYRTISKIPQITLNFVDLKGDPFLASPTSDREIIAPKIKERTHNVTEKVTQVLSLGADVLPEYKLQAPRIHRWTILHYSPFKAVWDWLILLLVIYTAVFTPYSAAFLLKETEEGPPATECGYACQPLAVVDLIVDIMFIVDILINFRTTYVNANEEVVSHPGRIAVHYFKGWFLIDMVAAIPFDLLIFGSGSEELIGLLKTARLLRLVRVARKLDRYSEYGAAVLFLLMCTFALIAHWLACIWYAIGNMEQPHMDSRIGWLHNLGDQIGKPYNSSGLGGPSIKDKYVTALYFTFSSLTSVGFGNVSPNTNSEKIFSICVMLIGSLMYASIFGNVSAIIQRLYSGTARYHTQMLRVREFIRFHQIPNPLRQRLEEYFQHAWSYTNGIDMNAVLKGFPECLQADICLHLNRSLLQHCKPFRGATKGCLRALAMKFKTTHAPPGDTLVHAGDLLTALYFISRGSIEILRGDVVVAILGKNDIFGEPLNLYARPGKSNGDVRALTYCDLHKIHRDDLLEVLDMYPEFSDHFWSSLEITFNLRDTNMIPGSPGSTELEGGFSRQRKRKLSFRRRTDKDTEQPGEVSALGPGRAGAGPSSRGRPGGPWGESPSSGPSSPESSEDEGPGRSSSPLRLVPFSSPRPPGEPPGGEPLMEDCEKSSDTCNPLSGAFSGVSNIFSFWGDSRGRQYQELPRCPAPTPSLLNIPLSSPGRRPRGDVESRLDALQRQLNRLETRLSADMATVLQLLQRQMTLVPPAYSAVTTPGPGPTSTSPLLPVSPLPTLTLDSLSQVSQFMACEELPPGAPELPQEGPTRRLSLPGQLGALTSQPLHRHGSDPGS

| SMILES | hERG current change (%, negative = inhibition) at 10uM |
| --- | --- |
| Cc1ccc(SCCNS(=O)(=O)c2ccc3c(c2)OCCO3)cc1 | 2.17% |
| Cc1ccccc1C(=O)NC(=S)Nc1ccccc1[N+](=O)[O-] | 18.1% |
| COc1ccc(-n2nnc3c(SCC(=O)Nc4ccccc4F)ncnc32)cc1 | 18.9% |
| CCC1Sc2ccc(S(=O)(=O)CCC(=O)Nc3cc(C)ccn3)cc2NC1=O (stereo not shown) | 11.9% |
| COc1ccc(CNCCc2ccc(Cl)cc2)cc1OCc1ccccc1 | -75.6% |
| Cc1ccc(OCC(=O)OC(C)CN2CCCCC2)cc1.Cl (stereo not shown) | 12.2% |
| Cc1cccc(OCC(=O)Nc2ccc(C(=O)NCc3cccnc3)cc2)c1 | -0.608% |
| O=C(O)c1cncc(Br)c1 | 27.3% |
| CC(C)=CCOc1ccc2c(C)c(CC(=O)N3C[C@H]4C[C@@H](C3)c3cccc(=O)n3C4)c(=O)oc2c1C | -57.3% |
| COc1cccc(NC(=O)CN(C)C(=O)c2cc(C)oc2C)c1 | 6.56% |
| COc1ccccc1N1CCN(CCc2ccccc2)CC1 | -59.4% |
| O=C(CSc1nc2[nH]ncc2c(=O)[nH]1)Nc1cccc(Cl)c1 | 4.2% |
| Cc1nnc(SCC(=O)Nc2cc(C(C)(C)C)nn2-c2ccccc2)s1 | -12.9% |
| COc1ccc(OC)c(CNC(=O)Cc2c(C(=O)O)[nH]c3ccccc23)c1 | 15.3% |
| Cc1c(OC(C)C(=O)NCCCN2CCOCC2)ccc2c1oc(=O)c1ccccc12 (stereo not shown) | 6.19% |
| O=C(CSc1nc(=O)n(CCCN2CCOCC2)c2c1CCCC2)Nc1ccc(F)cc1F | -22.6% |
| CC(C)(C)C1CCc2c(sc(NC(=O)c3ccco3)c2C(N)=O)C1 (stereo not shown) | 19.8% |
| Cc1cc(=O)n2nc(N3CCC(C(=O)NCc4cccnc4)CC3)sc2n1 | 7.16% |
| Cc1cc(Cl)ccc1OC(C)C(=O)NN1C(=O)c2ccccc2C1=O (stereo not shown) | 20.9% |
| CC1=CC(=O)C=C(C)C1=NOc1ccc([N+](=O)[O-])cc1 | -3.45% |
| CC(C)(C)C(=O)NCCCNc1ccc([N+](=O)[O-])cc1 | -24.7% |
| CCOC(=O)c1c(NC(=O)CSc2nc3c(c(=O)n(C)c(=O)n3C)n2C(C)C)sc(C)c1C | -0.527% |

| SMILES | hERG current change (%, negative = inhibition) at 10uM |
| --- | --- |
| CC(C)Oc1ccc(CNC(=O)CC(c2ccccc2)c2cc(Cl)ccc2O)cc1 (stereo not shown) | 11.8% |
| COc1ccc(S(=O)(=O)N2CCOC23CCN(S(=O)(=O)c2ccc([N+](=O)[O-])cc2)CC3)cc1 | -62% |
| CC(C)(C)c1ccc(C(=O)N2CCN(Cc3ccccc3)CC2)cc1 | -3.08% |
| Cc1ccc(C)c2[nH]c(=O)c(C(c3nnnn3CCc3ccccc3)N3CCOCC3)cc12 (stereo not shown) | -59.4% |
| O=[N+]([O-])c1cccnc1NCCc1ccccc1 | -18.9% |
| CCOC(=O)C1(CCc2ccccc2)CCN(Cc2ccc(NC(C)=O)cc2)CC1 | -76.6% |
| N#Cc1cnc(SCC(=O)N2CCCC2)nc1N | 13.1% |
| O=C(c1ccc([N+](=O)[O-])cc1)N1CCN(c2ncccn2)CC1 | -77.8% |
| CCOc1ccc(/C=C2\SC(=S)N(CCC(=O)O)C2=O)cc1 | 3.03% |
| Cc1ccccc1OCC(=O)Nc1cc(Cl)ccc1Oc1ccccc1 | 0.121% |
| CC(=O)c1cccc(NC(=O)c2cc(C)nn2-c2ccccc2)c1 | -21% |
| COc1cccc(N2CCN(C(=O)C3CCC(=O)N(C4CCCCCC4)C3)CC2)c1 (stereo not shown) | -32.8% |
| CC(=O)N1N=C(c2ccc(Cl)cc2)CC1c1ccc([N+](=O)[O-])cc1 (stereo not shown) | 11.8% |
| Cc1ccc(CNC(=O)CN2CCCC(C)C2)cc1 (stereo not shown) | -29.7% |
| CCCCCc1cc(=O)oc2c(C(CCN3CCCCC3)c3ccc(OC)cc3)c(OC)cc(OC)c12 (stereo not shown) | -59.1% |
| COc1ccc(-[n+]2c(-c3ccccc3)cc(-c3ccccc3)cc2-c2ccccc2)cc1.[O-][Cl+3]([O-])([O-])[O-] | -71.9% |
| CCNC(=S)N(CCc1ccc(OC)c(OC)c1)Cc1cc2cc(OC)ccc2[nH]c1=O | -56.9% |
| COc1cc(CN2CCC(Oc3cc(C(=O)NC4CC4)ccc3OC)CC2)cc(OC)c1 | -72.8% |
| Cn1c(N)c(C(=O)COC(=O)COc2ccc(Cl)cc2)c(=O)n(C)c1=O | -23.1% |
| CC(C)N(C(=O)CSc1nc(COc2ccccc2)nc2ccccc12)C(C)C | -4.66% |
| C=CCN(C(=O)C1=NN(C2CCS(=O)(=O)C2)C(=O)CC1)c1nc(-c2ccc([N+](=O)[O-])cc2)cs1 (stereo not shown) | -63.5% |
| Cc1ccc(NC(=O)/C=C\C(=O)NCC(=O)O)cc1 | 0.434% |

| SMILES | hERG current change (%, negative = inhibition) at 10uM |
| --- | --- |
| Cc1nc(N)nc(N/N=C/c2c(F)cccc2Cl)n1 | 3.11% |
| O=S(=O)(c1ccccc1)N1CCN(C(=S)Nc2ccc(F)cc2)CC1 | -3.33% |
| COc1ccc(CN2CCN(Cc3c[nH]c4ccccc34)CC2CCO)c(F)c1 (stereo not shown) | -41.4% |
| CC(C)c1ccc(NC(=O)CCS(=O)(=O)c2cccc3nonc23)cc1 | 1.81% |
| CCOC(=O)c1cnn(-c2sc(C(=O)OCC)c(C)c2C(=O)OCC)c1N | 16.4% |
| CC1(C)CC(=O)C=C(Nc2ccc3c(c2)OCCO3)C1 | 17.7% |
| Cc1cc(Cl)ccc1OCC(=O)OCC(=O)NC1CCS(=O)(=O)C1 (stereo not shown) | -12.2% |
| Cc1ccc(CN2CCN(Cc3ccon3)CC2CCO)cc1 (stereo not shown) | -11.1% |
| COc1ccc(/C(C)=N/NC(=O)CNC(=O)c2ccncc2)c(OC)c1 | 3.47% |
| COc1ccc(C(O)(CCc2ccccc2)CCN2CCCCC2)cc1.Cl (stereo not shown) | -17.5% |
| CC(=O)N(CCc1ccccc1C)Cc1cc2ccc(C)cc2[nH]c1=O | -18.3% |
| O=C(CN1CCN(C(=O)c2ccccc2)CC1)Nc1ncc(Br)cc1Br | -78.1% |
| O=C(C1CC1)N1CCc2cc(S(=O)(=O)NCC3COc4ccccc4O3)ccc21 (stereo not shown) | 6.27% |
| CCOC(=O)CSc1nnc(Cc2ccccc2)n1CC1CCCO1 (stereo not shown) | 5% |
| O=C(Nc1ccccc1Cl)N1CCN(C/C=C/c2ccccc2)CC1 | -25.9% |
| CN1CCN(c2ccc(Cl)cc2NC(=O)c2ccc([N+](=O)[O-])cc2)CC1 | -10.6% |
| COc1ccc(CC(=O)Nc2c(C(=O)N3CCN(c4ccccc4OC)CC3)oc3ccccc23)cc1OC | -24.4% |
| CC(C)Cc1nnc(NC(=O)CCC(=O)N2CCN(c3ccccc3F)CC2)s1 | 17% |
| O=C(NCc1ccco1)c1cccc(S(=O)(=O)N2CCOCC2)c1 | -4.97% |
| Cc1nc(NCCCn2ccnc2)c2ccccc2n1.Cl | 3.46% |
| CC(C)n1ncc2c(C(=O)N3CCN(Cc4ccc(Br)s4)CC3)cc(C3CC3)nc21 | -4.36% |
| CC1CN(C)C(C)C/C1=N/Oc1ccccc1[N+](=O)[O-].Cl (stereo not shown) | -26.5% |

| SMILES | hERG current change (%, negative = inhibition) at 10uM |
| --- | --- |
| COC(=O)c1ccccc1NC(=O)c1cccc(COc2ccccc2Cl)c1 | 10.6% |
| CC(C)CCNC(=O)COc1ccc(C(=O)c2ccccc2)cc1 | -23.8% |
| CCCCc1nc2ccccc2n1Cc1nnc2n1-c1ccccc1SC2 | -63% |
| Cc1cn(C(=O)c2cccc(Br)c2)c(C)n1 | 15% |
| Cc1ccc2ncnc(Oc3ncccc3NC(=O)C(C)(C)C)c2c1 | 13.8% |
| O=C(NCC1CC1)Nc1ccccc1 | 16.3% |
| CS(=O)CSc1nc2c(cc1C#N)CCCC2 (stereo not shown) | -25% |
| Cc1cc(=O)oc2cc(OS(C)(=O)=O)ccc12 | 4.31% |
| COCc1[nH]nc2c1C(c1ccccc1F)C(C#N)=C(N)O2 (stereo not shown) | 11% |
| Cc1c(C(C)NC(=O)c2cc(COc3cccc4cnccc34)on2)cnn1C (stereo not shown) | -55.6% |
| O=C(CCCCCn1c(=S)[nH]c2ccc(N3CCOCC3)cc2c1=O)NC1CCN(Cc2ccccc2)CC1 | -9.35% |
| Cc1cccc(N2C(=O)CC(N(O)c3ccccc3)C2=O)c1 (stereo not shown) | 9.2% |
| CCOc1cc2c(cc1C=O)OC(C)C2 (stereo not shown) | 22.1% |
| COc1cc(Cl)c(C)cc1NC(=O)CCCn1c(=O)oc2ccccc21 | -58.7% |
| O=C(NC(=S)Nc1ccc(CN2CCOCC2)cc1)c1cccc([N+](=O)[O-])c1 | 10.7% |
| COc1ccc(N2CCN(C(=O)CSc3nnc4n3C(C)(C)Cc3ccccc3-4)CC2)cc1 | -23.8% |
| O=c1[nH]c(SCc2cccc(Cl)c2)nc2[nH]ncc12 | 12.6% |
| COc1ccccc1C(=O)Nc1ccccc1C(=O)NC1CCCCC1 | -1.19% |
| O=C(CN(Cc1ccccc1Cl)C(=O)c1csnn1)NCc1ccc2c(c1)OCO2 | -51.4% |
